Screens as filed in PubChem.
Pf growth 96h: P. falciparum growth inhibition at 96 hours; AID 504834; Potency, µM (top dose mostly 28.7 µM), for inactives: at the top dose activity change, negative = inhibition, most hits filed as inhibitors; actives 6.9% (n = 320,000); P. falciparum luciferase reporter growth, 96 h; further: potency means the concentration at half of the fitted maximal effect; on the % scale 0 is the no-effect control and ±100 the full control effect
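Infected RBCs, 2% Hct / 0.05% parasitemia final; luciferase-reporter P. falciparum; cpd 96 h, 37 C, 5% CO2; luciferase detection reagent; luminescence.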
Lassa entry inh: inhibitors of Lassa virus binding or cell entry. AID 540256. actives 1.2% (n = 300,000). Lassa virus pseudotype entry inhibition, cell reporter. Potency, µM (top dose mostly 37.9 µM), for the others: top-dose activity change, negative = inhibition, actives largely listed as inhibitors; calls by dose curve; tested in HEK293 cells; further: potency means the concentration at half of the fitted maximal effect; on the % scale 0 is the no-effect control and ±100 the full control effect; nearly all actives have a fitted effect of over 50% in size
CHX counter: counter-screen hit for Shiga toxin inhibitors, cycloheximide; cell reporter, cycloheximide protein synthesis inhibition counterscreen; max response, %; actives 12% (n = 300,000); AID 2314; in the data active means max response mostly above about 13%, no sharp cut-off; inactive means mostly below about 14%; further: read at 38.3 µM for the half of the compounds with a filed dose; 0% is about no effect
Shiga inhibitor: Shiga toxin inhibition | inhibition, % at 38.7 µM | AID 2315 | Vero cells, Shiga toxin protein synthesis inhibition reporter | actives 9.2% (n = 290,000); in the data active means inhibition mostly above about 28%, no sharp cut-off; inactive means mostly below about 43%; further: 0% is about no effect
MARV entry inh: Marburg virus entry inhibition | Marburg virus pseudotyped entry inhibition, cell reporter | Potency, µM (doses to about 37.8 µM), inactives show at the highest dose activity change, negative = inhibition, hits mostly inhibitors | actives 1.8% (n = 300,000); calls by dose curve; tested in HEK293 cells; further: potency means the concentration at half of the fitted maximal effect; on the % scale 0 is the no-effect control and ±100 the full control effect
Pf growth 48h: inhibits P. falciparum growth in the first generation, 48 h | P. falciparum luciferase growth in erythrocytes, 48 h | Potency, µM (series often up to 28.7 µM), inactives show at the highest dose activity change, negative = inhibition, hits mostly inhibitors | actives 5.9% (n = 310,000) | AID 504832; further: potency means the concentration at half of the fitted maximal effect; on the % scale 0 is the no-effect control and ±100 the full control effect
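Here the parasites carry a stable luciferase gene and grow inside erythrocytes in Albumax-based RPMI medium with compound for one erythrocytic cycle. Activity is scored as loss of luminescent signal.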
An asterisk follows results filed as active; ? = inconclusive; / = no result given; + = active, no number; [ ] = another dose, or the depositor's remark. A selection: hits, their analogues and other compounds. The true share with any hit is near 19%. Unless noted, the call rests on the fitted dose curve; in most records, active means well fitted inhibition curve with a large enough effect; inconclusive means small, poorly fitted or top-dose-only effect, or another doubt; inactive means no such curve, though single readings can be large or run the other way.

SMILES | Pf growth 96h | Lassa entry inh | CHX counter | Shiga inhibitor | MARV entry inh | Pf growth 48h
O=C(COC(=O)CNS(=O)(=O)c1ccc(F)c(F)c1F)NCCc1ccccc1 | 81.7% | 4.6% | 45.5* | 49.0* | 6.2% | 112.0%
CCc1ccc(NC(=O)c2cccnc2)cc1 | 52.5% | -5.6% | 32.2* | 72.9* | ? | 209.7%
COc1ccc(-c2c(C(F)(F)F)nn(C)c2NC(=O)c2ccco2)cc1 | ? | / | 0.9 | 1.1 | / | ?
O=C(c1ccc(N2CCC3(CC2)OCCO3)c([N+](=O)[O-])c1)N1CCOCC1 | 0.0% | 17.9% | 21.5* | 68.9* | 0.7% | 41.4%
CCN1CCc2nc3ccccc3c(C(=O)Nc3ccc(NC(C)=O)cc3)c2C1 | 6.6% | / | -0.6 | -9.3 | / | 0.6%
Cc1nn(C)c(C)c1C(C)NC(=O)c1cc(COc2ccc(F)c(F)c2)on1 (stereo unspecified) | -13.6% | / | 33.1* | 47.0* | / | -12.9%
Cc1ccc(C(=O)NC(C)C2CC3CCC2C3)c(C)c1 (stereo unspecified) | 30.9% | 0.7%[46.1 µM] | 13.2 | 90.0* | ? | 35.0%
O=[N+]([O-])c1ccccc1OCCCOc1cccc2cccnc12 | -25.4% | -23.8%[46.1 µM] | 28.7* | / | ? | 27.9%
CCOC(=O)CCc1c(C)c2ccc(OCc3cc([N+](=O)[O-])ccc3OC)c(C)c2oc1=O | ? | 2.8% | -2.4 | -19.7 | -28.7% | 1.9%
CCCCOc1ccc(NC(=O)CN2CCN(C(=O)OCC)CC2)cc1 | ? | 3.55µM* | -1.2 | -1.0 | 0.1% | 9.28µM*
CC(C)(O)C(=O)N/N=C\c1ccc(OC/C=C/c2ccccc2)cc1 | ? | -10.5%[46.1 µM] | 32.3* | 45.0 | 1.1%[46.1 µM] | -7.9%
O=C(NN=Cc1ccccc1O)c1cccc([N+](=O)[O-])c1 | / | ? | / | / | 10µM* | /
CNC(=O)CCCN1C(=O)CCn2nc(-c3cn(C)c4ccccc34)cc21 | / | 0.2%[46.1 µM] | / | / | / | /
CCOC(=O)Cn1c(=O)n(CC2CCCO2)c2nc(-c3ccc(OCC)cc3)nc(C(N)=O)c21 (stereo unspecified) | / | -18.8%[46.1 µM] | / | / | / | /
COc1ccc(NC(=O)C2CCCN(S(C)(=O)=O)C2)cc1 (stereo unspecified) | ? | -1.2%[46.1 µM] | 4.8 | 6.1 | -15.0%[46.1 µM] | 0.5%
COc1cc(C2c3c(-c4cc(Cl)c(C)cc4O)n[nH]c3C(=O)N2Cc2cccnc2)ccc1O (stereo unspecified) | / | -28.7% | 1.9 | -9.6 | -0.5% | 8.28µM*
O=C(Cc1ccc([N+](=O)[O-])cc1)Nc1ccc(Cl)cc1 | 3.5% | 2.8% | 1.2 | 18.6 | ? | 10.4µM*
Cc1cccc(C(=O)NNC(=O)c2ccc(F)cc2)c1 | ? | 11.8% | 14.0* | 16.4 | 20.4% | 2.7%
O=C(O)C1CC=CCC1C(=O)c1ccccc1 (stereo unspecified) | -11.5% | 4.3% | -4.6 | -22.7 | 15.2% | -0.8%
CCOC(=O)N1CCN(C(=O)c2ccc(Cn3c(=S)[nH]c4cc5c(cc4c3=O)OCO5)cc2)CC1 | ? | ? | -1.2 | -6.7 | ? | 13.1µM*
O=C(Nc1nc(-c2cc3ccccc3oc2=O)cs1)c1ccc(Br)o1 | -0.7%[5.75 µM] | -0.3% | 15.4 | 70.6 | ? | -0.9%
CC(C)NC[C@@H](O)c1ccc(O)c(O)c1 | -0.7% | 10.8% | -0.3 | -6.5 | 23.9% | -14.6%
CC(C)(C)c1ccccc1OCCCCCn1ccnc1 | 5.86µM* | -9.0% | 11.9 | 15.8 | ? | 11.7µM*
Nc1nccc(-c2cccs2)n1 | 0.0% | -9.7% | 10.8 | 3.7 | 10.6%[46.1 µM] | ?
CC(NC(=O)c1ccc2c(c1)OCO2)C(c1cccs1)N1CCOCC1 (stereo unspecified) | 149.4% | -3.0% | -1.8 | -12.9 | 16.9% | -12.8%
SMILES | Pf growth 96h | Lassa entry inh | CHX counter | Shiga inhibitor | MARV entry inh | Pf growth 48h
O=C(OCc1ccc([N+](=O)[O-])cc1)C1CCN(S(=O)(=O)c2ccccc2)CC1 | 35.2% | 29.3% | 9.8 | -16.7 | 0.4% | 8.5%
COC(=O)C1(Cc2ccccc2)NC(c2ccc(F)cc2)C2C(=O)N(C)C(=O)C21 (stereo unspecified) | 34.4% | 15.7% | -1.3 | -1.2 | 3.5% | -37.3%
CCOC(=O)c1c(CSCc2ccccc2)oc2ccc(O)c(CN(C)C)c12 | 5.86µM* | ? | -4.3 | -13.7 | ? | 5.86µM*
Cn1c(NN)nc2ccccc2c1=O | 346.6% | / | 36.5* | 33.1* | / | 8.0%
CCSc1nnc(CNC(=O)C23CC4CC(CC(C4)C2)C3)n1Cc1ccccc1 | ? | 6.2% | -3.4 | -7.3 | -18.1% | ?
O=C(c1cccnc1)N1CCN(S(=O)(=O)c2ccc(Cl)cc2)CC1 | 4.15µM* | -1.3% | -2.9 | -3.0 | -25.9% | -20.9%
Cn1cc(Cl)c(-c2n[nH]c(=S)n2-c2ccccc2)n1 | -20.4% | 4.4% | -2.4 | 20.0 | ? | 4.7%
Cc1oc2ccc(O)cc2c1C(=O)c1ccccc1 | -4.1% | 6.0%[46.1 µM] | 14.7* | 45.2 | -9.5%[46.1 µM] | 49.9%
S=C(NCc1ccco1)Nc1ccccc1Cl | 37.8% | / | 20.3* | 33.0 | / | 43.0%
O=C(c1ccc(Cl)cc1)c1cnc(-c2ccc(Cl)cc2)s1 | 0.0% | ? | 0.8 | -5.6 | 27.9% | -6.2%
Cc1ccc(-n2nc(-c3ccco3)cc2C(=O)O)c(C)c1 | -4.5% | 2.1% | -1.8 | -4.1 | 13.5% | 40.7%
COc1ccc(OCCOCCOc2ccc(C)cc2[N+](=O)[O-])cc1 | -29.9% | 13.8% | -1.6 | 23.4 | -5.6% | -6.5%
CCC(=O)Nc1nc2ccccc2n1Cc1ccc(C)cc1 | 0.2% | -24.9% | -2.4 | -13.1 | -18.9% | 2.94µM*
Cc1cc(-c2nnc3n2N=C(c2ccc(-c4ccccc4)cc2)CS3)n[nH]1 | ? | ? | 6.2 | 4.9 | ? | 10.4µM*
COCCn1c(-c2ccc(Cl)cc2)nc2oc3cc(OC)ccc3c(=O)c2c1=O | ? | / | -4.5 | 8.8 | / | ?
CCCn1nnc(NC(=O)c2ccc([N+](=O)[O-])cc2Cl)n1 | -17.2% | 7.4%[46.1 µM] | 24.3* | 61.6* | 20.8%[46.1 µM] | 91.4%
O=C(Nc1nccs1)c1ccc(COc2ccc(F)cc2)o1 | -9.4% | -1.0% | 32.3* | 52.0 | 3.0% | 54.5%
Nc1ccc(Cl)c(NC(=O)c2cccs2)c1 | ? | 9.0% | 16.4* | + | 2.2% | 44.8%
COc1ccc(C(=O)Nn2c(C)ccc2C)cc1OC | -0.9% | 9.9% | -2.0 | -19.1 | -1.1% | ?
CC1=C2CC3C(CC=C4C[C@@H](O)CC[C@@]43C)[C@@H]2CC[C@]12O[C@@H]1C[C@H](C)CN[C@H]1[C@H]2C (stereo partly specified) | / | / | 11.8 | -7.0 | / | /
CCN(CC)S(=O)(=O)c1ccc(Cl)c(NC(=O)c2ccc(C#N)cc2)c1 | -7.3% | ? | -2.2 | -6.5 | ? | -18.2%
C/C(=N\NC(=O)COc1ccccc1)c1cccs1 | 28.8% | ? | 53.6* | 70.1* | 6.3% | 79.7%
Cc1ccc(N(Cc2ccccc2)C(=O)c2cccc(S(=O)(=O)N3CCN(C)CC3)c2)cc1 | ? | 2.6% | / | / | -21.4% | ?
O=C(O)C/C(=C\c1cccc(NC(=O)c2ccccc2Cl)c1)c1nc2ccccc2s1 | ? | / | 26.5* | 52.4* | / | -8.5%
C1=CC2c3ccccc3NC(c3ccncc3)C2C1 (stereo unspecified) | 13.1µM* | -33.7% | 5.4 | -15.3 | ? | ?
O=C(COC(=O)c1ccco1)Nc1nc2ccc([N+](=O)[O-])cc2s1 | 5.6% | / | 19.0 | 2.3 | / | 21.6%
